Source: PubChem (National Center for Advancing Translational Sciences (NCATS))
In the library only some 7.5% were active in any assay of this set; here they are far more common.
SMN2 splice up – SMN2 splice variant enhancement; HEK293 SMN2-luciferase splicing reporter, luminescence, 30-36 h; Potency, µM (series often up to 46.1 µM), for inactives: top-dose activity change, positive = activation, actives largely listed as activators; 210,000 tested, 2.8% active; AID 1458; also: % of control where 0% means no effect; nearly all actives have a fitted effect of over 55% in size
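HEK293 cells carry an SMN2 […]–luciferase reporter in which exon 7 inclusion puts luciferase in frame. Cells were plated 10-12 h before compound addition, then incubated 30-36 h at 37C. ONE-Glo luminescence was read; sodium butyrate at 4.5 mM final served as control.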
FLuc counter – inhibits or activates purified firefly luciferase, miR-21 counter-screen; purified FLuc, Km substrates, luminescence inhibition; 360,000 tested, 6.9% active; AID 588342; Potency, µM (titrated, usually from 57.5 µM), for inactives: at the top dose activity change, negative = inhibition, most hits filed as inhibitors;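 also: plate controls were vehicle for no effect and reference inhibitor for full effect; nearly all actives have a fitted effect of over 55% in size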
Target sequence (P08659 whole entry, looked up): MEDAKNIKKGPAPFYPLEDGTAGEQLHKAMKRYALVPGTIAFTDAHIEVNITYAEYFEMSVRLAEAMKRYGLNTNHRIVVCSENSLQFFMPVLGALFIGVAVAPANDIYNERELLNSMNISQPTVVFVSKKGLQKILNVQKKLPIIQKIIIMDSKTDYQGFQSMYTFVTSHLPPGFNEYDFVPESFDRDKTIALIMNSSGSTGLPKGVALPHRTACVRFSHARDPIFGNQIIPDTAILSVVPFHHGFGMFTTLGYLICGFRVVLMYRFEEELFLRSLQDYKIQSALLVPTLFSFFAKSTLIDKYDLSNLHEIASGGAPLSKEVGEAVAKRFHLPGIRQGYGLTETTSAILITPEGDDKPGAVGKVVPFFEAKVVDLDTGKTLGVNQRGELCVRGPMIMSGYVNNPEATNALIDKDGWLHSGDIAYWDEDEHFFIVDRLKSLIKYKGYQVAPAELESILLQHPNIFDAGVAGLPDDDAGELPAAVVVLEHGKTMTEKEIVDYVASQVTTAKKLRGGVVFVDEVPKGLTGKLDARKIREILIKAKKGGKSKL
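Biochemical qHTS of compounds, final roughly 60 µM downward over six points, against 10 nM purified firefly luciferase using Km concentrations of substrates (10 uM D-luciferin, 10 uM ATP) in Tris acetate pH 7.5 buffer; luminescence output.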
NPC1 promoter act – activates the NPC1 promoter | Huh7 NPC1 promoter luciferase reporter, 24 h | Potency, µM (titrated, usually from 9.22 µM), for the others: top-dose activation, usual class: activators | 320,000 tested, 2.4% active | AID 485313; also: % of control where 0% means no effect; nearly all actives have a fitted effect of over 60% in size
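NPC1 promoter–luciferase Huh7 cells; 24 h compound; luminescence.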
Luc counter – counter-screen: inhibitors of Kinase-Glo firefly luciferase; Potency, µM (doses to about 38.3 µM), for inactives: at the top dose activity change, negative = inhibition, most hits filed as inhibitors; Kinase-Glo luciferase, ATP luminescence, 8 min; 200,000 tested, 0.28% active; Q27757; also: % is scaled to controls: 0 for no effect and ±100 for the full control effect; nearly all actives have a fitted effect of over 60% in size
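Luminescence was the read-out, taken after 8-minute incubation at ambient temperature. Luciferase turned over luciferin with 10 uM ATP in imidazole pH 7.2 buffer containing KCl, MgCl2, Tween 20 and BSA.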
Rab9 prom act – activates the Rab9 promoter; 320,000 tested, 2.8% active; Potency, µM (titrated, usually from 9.22 µM), inactives show top-dose activation, negative = inhibition, hits mostly activators; Huh7 Rab9 promoter-luciferase reporter, luminescence, 24 h; AID 485297; also: % of control where 0% means no effect; nearly all actives have a fitted effect of over 60% in size
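Luminescence from Amplite-detected luciferase (10 minutes, ambient) reports Rab9 promoter activation. Before that, stable Rab9-luciferase Huh7 cells (1500/well, reduced-serum OP-MEM I plus 10% FBS) were exposed to compound for 24 hours at 37C.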
ELG1 genotoxic – inducers of genotoxicity in HEK293T ELG1-luciferase cells; HEK293T ELG1-luciferase reporter, luminescence, 16 h; Potency, µM (doses to about 46 µM), without a hit: at the highest dose activity change, positive = activation, actives largely listed as activators; 330,000 tested, 1.3% active; also: % of control where 0% means no effect; nearly all actives have a fitted effect of over 60% in size
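After overnight (16 hr) compound treatment at 37 °C, ELG1-luciferase HEK293T cells were lysed with ONE-Glo; luminescence quantified 30 min later at room temperature.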
Numbers without * were called inactive; ? = inconclusive; . = no result given. Calls follow the shape of the dose curve; as a rule, active = well fitted curve in the direction sought with a large enough effect; inconclusive = small, poorly fitted or top-dose-only effect, or another doubt; inactive = no such curve, though single readings can be large; an effect the other way counts as inactive or inconclusive. Potency is read from the fitted curve at half-maximal effect.

SMILES	SMN2 splice up	FLuc counter	NPC1 promoter act	Luc counter	Rab9 prom act	ELG1 genotoxic
Cc1ccccc1NC(=O)CSc1nnc(C2CC2)n1CC1CCCO1 (configuration not stated)	.	1%	0%	.	-1%	-3%
O=C(c1cc2ccccc2c(=O)o1)N1CCCCCC1	2%	24µM*	1%	-3%	13%	15%
COc1ccc(CCNC(=O)CN(Cc2ccc(Cl)cc2)S(C)(=O)=O)cc1OC	.	0%	13%	.	-1%	-8%
c1ccc(-c2cn3c(n2)CCC3)cc1	1%	-5%	0%	-5%	0%	16%
C=CCn1c(SCC(=O)Nc2cccnc2Cl)nnc1-c1ccc(C(C)(C)C)cc1	.	21µM*	-2%	.	3%	-3%
Cn1c(=O)c(C(=O)COC(=O)c2cc(-c3ccccc3)nc3ccccc23)c(N)n(Cc2ccccc2)c1=O	-9%	-7%	-12%	-2%	-9%	0%
CC(=O)Nc1ccc(S(=O)(=O)Nc2ccc(-c3cn4c(C)csc4n3)cc2)cc1	.	17µM*	.	.	.	.
CCOc1ccc(NC(=O)CCc2c(C)nc3cc(-c4ccccc4OC)nn3c2C)cc1	-3%	-9%	.	.	.	.
COc1ccc(/C=C/C(=O)O/N=C(\N)c2ccccc2)cc1OC	?	17µM*	?	0%	?	?
C=CCCCCCCCCCCCC(O)CC(O)COC(C)=O (configuration not stated) (tested in a mixture with another compound)	-14%	.	.	-4%	.	.
O=C(CSc1nc2ccccc2s1)c1cc2ccccc2o1	0%	17µM*	.	-1%	.	.
Cn1cc(C(=O)c2ccccc2)cc1-c1nc2ccccc2n1C	-10%	-10%	0%	-3%	-6%	-17%
COc1ccc2[nH]c3c(NCCCOC(C)C)ncnc3c2c1	.	6µM*	1.8µM*	.	0.79µM*	?
O=Nc1c(-c2c(O)[nH]c3ccccc23)[nH]c2ccccc12	13µM*	.	4.6µM*	-25%	?	.
CCOC(=O)c1cnn(-c2ccc(C(=O)Nc3cc(OC)c(OC)c(OC)c3)cc2)c1N	.	3%	.	.	.	.
CC1(C(=O)Nc2ncc(Cc3ccc(Br)cc3)s2)Cc2ccccc2C(=O)O1 (configuration not stated)	-9%	-12%	.	.	.	.
C(=N\Nc1nc(-c2ccccc2)cs1)/c1ccncc1	.	11µM*	3.2µM*	-2%	?	6%
COCc1nc2oc3ccccc3c(=O)c2cc1C(=O)OC	.	15µM*	?	.	4.5µM*	?
CC(C)(C)C1CCc2onc(C(=O)NC3CCCC3)c2C1 (configuration not stated)	-33%	3%	1%	-2%	-5%	-1%
O=C(Nc1ccc(N2CCCCC2)cc1)c1ccc([N+](=O)[O-])o1	.	1.5µM*	0.5µM*	.	2.5µM*	6.5µM*
COc1ccc(NN=Nc2ccc([N+](=O)[O-])cc2)cc1	.	2.4µM*	?	.	3.5µM*	?
CCN(c1ccc(Cl)cc1)S(=O)(=O)c1nnc(NC(=O)c2ccccc2C)s1	.	4%	.	.	.	.
COc1cc(/C=N/NC(=O)c2cc(-c3ccccc3)n[nH]2)ccc1O	.	.	.	-3%	.	.
Nc1ccccc1SCc1cn2ccccc2n1	11µM*	6.7µM*	2.2µM*	-8%	1.8µM*	?
CCCN(CCC)c1nn2c(=O)c(C(=O)NCc3cc(Br)ccc3OC)cnc2s1	.	-15%	.	.	.	.
SMILES	SMN2 splice up	FLuc counter	NPC1 promoter act	Luc counter	Rab9 prom act	ELG1 genotoxic
COc1ccc(-c2nc3sc(CCNC(=O)c4cc(Cl)ccc4OC)c(C)n3n2)cc1	.	7.6µM*	.	.	.	.
Nc1cccc2c1C(=O)N(CC(=O)NC13CC4CC(CC(C4)C1)C3)C2=O	-3%	-2%	-1%	7%	-3%	0%
Cc1ccnc(NC(=O)CNC(=O)c2ccc3c(c2)OCO3)c1	.	-6%	0%	.	1%	19%
O=C(O)CCc1ccc(-c2ccc(Br)cc2)n1Cc1ccco1	-6%	4%	-3%	1%	-6%	-1%
COc1cccc(-c2cc(NCc3cccs3)ncn2)c1	8.9µM*	.	.	-13%	.	.
Cc1cccn2c(=O)c3cc(C(=O)N4CCCC(C)C4)sc3nc12 (configuration not stated)	.	?	1%	.	11%	17%
COc1ccc(/C=N\NC(=O)C2CCCC2)cc1Br	.	5%	-3%	.	-1%	1%
O=C(c1ccc(-c2nc3ccccc3s2)o1)N1CCN(c2ccccc2O)CC1	.	17µM*	?	.	?	-9%
Cc1cc(Br)ccc1SCC(=O)OCC(=O)c1c(N)n(C)c(=O)n(C)c1=O	.	-11%	-8%	.	1%	1%
Cc1cccc(NC(=S)NC(=O)c2ccc(-c3ccccc3)cc2)n1	.	11µM*	2.8µM*	.	2.2µM*	?
COc1ccc(NC(=O)c2ccc3[nH]c(C)cc(=O)c3c2)cc1	.	-1%	.	.	.	.
O=C(Nc1ccccc1F)c1ccc2ncsc2c1	.	?	2.2µM*	.	4µM*	18%
Cc1cccc(CSc2nc(-c3cccc(C)c3)nc3c2Cc2c(CO)cnc(C)c2O3)c1	.	0%	.	.	.	.
CCCOc1ccc(C(=O)NC(=S)N2CCN(c3cc4c(cc3F)c(=O)c(C(=O)O)cn4CC)CC2)cc1	.	-18%	-9%	.	-4%	0%
Cc1ccc(S(=O)(=O)N2CCN(S(=O)(=O)c3ccccc3Br)CC2)cc1	.	.	.	.	.	0%
CCOC(=O)Cn1cnc(-c2ccc([N+](=O)[O-])cc2)c1	?	12µM*	23%	-4%	?	?
Cn1nnnc1SCCNCc1ccc(OCc2ccc(Cl)cc2)cc1	-55%	?	.	.	.	.
c1ccc(-c2nc3c(ccc4ccccc43)[nH]2)nc1	14µM*	3.8µM*	2.8µM*	-15%	?	18%
CC(C)(C)NC(=O)CSc1nnc(NC(=O)c2ccccc2Cl)s1	15%	17µM*	10%	-7%	11%	7%
COc1ccc(/C=N/Nc2ccc(C(=O)O)cc2)cc1Br	-80%	0.67µM*	?	?	?	?
COc1cc(-c2nc3nc[nH]n3c2Nc2ccc(C(C)C)cc2)ccc1O	-3%	?	.	.	.	.
NC(=O)c1ccsc1NC(=O)c1ccc(N2CCCC2=O)cc1	18µM*	3µM*	2.2µM*	?	0.63µM*	1.6µM*
COc1cccc(C(=O)Nc2ccccc2F)c1	11µM*	?	21%	-27%	?	?
CCOC(=O)c1sc(NC(=O)c2cccnc2)c(C#N)c1C	-18%	12µM*	15%	-2%	13%	1%
COC(=O)Nc1ccc2c(c1)ncn2C1CCCCC1	1%	17µM*	16%	-9%	0%	12%
